Among all 340,000 compounds or so, about 8,500 (2.5%) were called active. For the sample, actives were picked, then their nearest neighbours and some compounds at random. Unmarked numbers belong to inactive results.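 How the source made its calls: active means melting temperature shift of at least 10% of the positive control shift, at one fixed dose; inactive means the rest.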

The subject of the assay is Glutamate receptor ionotropic, NMDA 3A (GRIN3A) ligand-binding domain. Briefly: binders of NR3A ligand-binding domain, primary screen, biophysical, differential scanning fluorimetry, uHTS (AID 1259313). Conditions: NR3A LBD differential scanning fluorimetry, at 25 µM, hits give high values, 0% = protein alone, 100% = glycine-bound protein.
Regarding `O=C(NN1CCOCC1)c1cccc(F)c1`, the Tm shift relative to glycine control is -0.08%.
Regarding `O=C1CCCC2=C1C(c1ccccc1)n1c(s/c(=C/c3cccc(F)c3)c1=O)=N2` (centres undefined), the Tm shift relative to glycine control was 2.84%.
Then `CCOc1ccc2nc(C(=O)N3CCCC(C)C3)sc2c1` (centres undefined), with 3.03%; and `Cc1cc(=O)cc(C)[nH]1`, with 13% (active); and `COc1ccccc1-c1nnc(NC(=O)c2ccc3ncsc3c2)o1`, with -3.33%.
On to `CC(C)c1c(C(=O)N/N=C/c2ccc(-c3ccccc3)cc2)nnn1-c1nonc1N`, for which the Tm shift relative to glycine control is 1.62%.
The same measure for `Cc1c(CCC(=O)O)c(=O)oc2c(C)c(OCc3ccccc3Cl)ccc12`: 0.1%.
The same measure for `Cn1c(=O)[nH]c(=O)c2c1nc(CN1CCN(c3ccccc3F)CC1)n2CCc1ccccc1`: -1.61%.
The same measure for `COc1ccc(CCNC(=O)c2ccc(NC(=O)CC3SC(N4CCCCC4)=NC3=O)cc2)cc1OC` (centres undefined): 0.17%.
As for `C=C1c2cccc(OC)c2O[C@H](C(=O)OCC)[C@@H]1CCCCCC`, the Tm shift relative to glycine control was 19.5% (active).
On to `O=C(O)c1cc2ccccc2c(=O)s1`, for which the Tm shift relative to glycine control is -0.71%.
In the case of `COc1ccc(N(CC(=O)NC2CCCCCCC2)S(=O)(=O)c2c(C)nn(C)c2C)cc1`, the Tm shift relative to glycine control is -1.2%.
With `COC(=O)c1cc(NC(=O)c2cc(C(C)(C)C)nn2Cc2cccc(C)c2)ccc1N1CCOCC1`, the Tm shift relative to glycine control is -0.21%.
With `O=C(NNC(=O)c1ccc2ccccc2c1)c1ccc(Cl)cc1`, the Tm shift relative to glycine control is -1.56%.
With `Cc1cccc(N=C2NN=C(c3c[nH]c4ccccc34)CS2)c1`, the Tm shift relative to glycine control is 19.3% (active).
The same measure for `Fc1ccc(/C=N/n2c(COc3ccccc3)n[nH]c2=S)cc1`: -0.74%; for `COc1ccc(NS(=O)(=O)c2ccc(NC(=O)c3ccc(N(C)S(C)(=O)=O)cc3)cc2)cc1`: -0.38%; for `Cc1ccc(C)c(NC(=S)NNC(=S)Nc2ccc(C(C)C)cc2)c1`: 12.8% (active).
For the compound `O=C(N[C@@H](Cc1c[nH]c2ccccc12)C(=O)O)OCC1c2ccccc2-c2ccccc21`, the Tm shift relative to glycine control was 19.5% (active).
The same measure for `Cc1cccc(OCCC(=O)OCc2csc(CC(=O)Nc3ccccc3C)n2)c1`: -1.22%; for `O=C(N/N=C/c1ccccc1O)C1CCCC1`: -0.52%.
For the compound `CNC(=S)N/N=C/c1cn(Cc2ccc(C)cc2)c2ccccc12`, the Tm shift relative to glycine control was -1.66%.
The same measure for `O=C(CC1C(=O)NCCN1CC(c1ccccc1)c1ccccc1)NCC1CCOCC1` (centres undefined): 3.8%; for `CCOc1cnc(-c2c(-c3ccccc3Cl)noc2C)o1`: -1.94%.
Then `CC(=O)Nc1ccc(NC(=O)CCN2C(=O)C3CC=CCC3C2=O)cc1` (centres undefined), with -1.24%; and `Cc1ccc(Nc2nc(N)nc(CN3CCN(Cc4ccccc4)CC3)n2)cc1Cl`, with -0.21%.
The same measure for `COc1ccc(-n2cnnc2SCC(=O)Nc2cccc([N+](=O)[O-])c2)cc1`: -0.86%.
On to `COc1ccc(C)cc1S(=O)(=O)Nc1cccc(Cl)c1Cl`, for which the Tm shift relative to glycine control was -5.61%.
With `O=C(OC12CC3CC(CC(C3)C1)C2)c1ccc(NCc2cc(O)ccc2O)cc1`, the Tm shift relative to glycine control was 33.5% (active).
The same measure for `Cc1cc(Cl)c(S(=O)(=O)Nc2ccc3c(c2)OCCO3)cc1OCC(N)=O`: 5.63%; for `COc1ccc(C2OCC3(CO2)SC(=O)NC3=O)cc1OC` (centres undefined): -1.38%.
`O=c1cc(-c2ccccc2)[nH]c2cc(F)ccc12`: the Tm shift relative to glycine control is -1.79%.
Then `Cc1ccc(C)c(S(=O)(=O)N2CCN(CC(=O)Nc3ccc([N+](=O)[O-])cc3)CC2)c1`, with -7.08%.
The same measure for `O=c1oc2ccccc2cc1-c1csc(Nc2ccc(O)cc2)n1`: 12.2% (active); for `CCC(=O)Nc1cc(C(F)(F)F)ccc1N1CCCC1`: 1.55%; for `CCOC(=O)CCCCCC(=O)Nc1ccc2c(c1)CC(=O)N([C@@H](C)CO)C[C@H](C)[C@@H](CN(C)Cc1ccccc1)O2`: 0.56%.
Consider `Cc1cc(F)ccc1NC(=S)NCCc1ccccc1`, for which the Tm shift relative to glycine control is -1.3%.
Turning to `Cc1cccc(N(CC(=O)N=Nc2c(O)[nH]c3ccccc23)S(C)(=O)=O)c1C`, the Tm shift relative to glycine control was -1.51%.
Then `CCCC(=O)Nc1ccc(C(=O)N/N=C/c2ccc[nH]2)cc1`, with 0.18%.
Consider `Cc1ccc(C(=O)NNC(=O)c2ccncc2)cc1S(=O)(=O)N1CCCCC1`, for which the Tm shift relative to glycine control is -0.93%.
Turning to `Cc1ccc(Cl)c(OCC(=O)NN2CCN(C)CC2)c1`, the Tm shift relative to glycine control was -1.17%.
The same measure for `O=C1c2cccc3cccc(c23)C(=O)N1c1cccc(O)c1`: 3.66%; for `O=C(CN1CCN(S(=O)(=O)c2ccc(Br)cc2)CC1)Nc1ccccc1C(=O)c1ccccc1`: -0.96%; for `Cc1ccc(-c2nnc(CN3CCN(C)CC3)o2)cc1`: 0.59%.
With `COc1ccc(CC(=O)Nc2c(C(N)=O)oc3ccccc23)cc1`, the Tm shift relative to glycine control was 16.1% (active).
On to `Cn1c(Cc2cccc3ccccc23)nnc1SCC(=O)N1CCN(c2cccc(Cl)c2)CC1`, for which the Tm shift relative to glycine control was 5.43%.
Then `CCOC(=O)N1CCN(C(=O)c2ccccc2SCC(=O)NCC2CCCCC2)CC1`, with 0.96%; and `COc1ccc(NC(=O)c2ccccc2CC[N+](=O)[O-])cc1`, with 1.34%.
Then `COc1cc(CN(C)Cc2nc3cc(C(F)(F)F)ccc3c(=O)[nH]2)ccc1OC(F)F`, with 0.52%; and `CC(C)(C)c1ccc(/C=C2\SC(=O)N=C2N)cc1`, with -1.96%; and `Cc1cccc(-c2nc(Nc3ccc(O)cc3)c3ccccc3n2)c1`, with 44.7% (active).
In the case of `Oc1cccc2ccc(/C=C/c3ccc(Br)s3)nc12`, the Tm shift relative to glycine control was 27.9% (active).
Take `CCOC(=O)c1cccc(NC(=O)C2CCCN(S(=O)(=O)c3cnc[nH]3)C2)c1` (centres undefined): the Tm shift relative to glycine control was -1.2%.
Then `COc1ccc(/C=C(\C#N)c2c[nH]c3ccccc23)cc1`, with 35.2% (active); and `CCOc1ccc(NC(=O)Nc2cc(C)ccc2OC)cc1`, with -2.2%.
Then `COC(=O)C1(O)CC(C(C)C)=NN1C(=O)c1ccc(Cl)cc1` (centres undefined), with -4.26%.
The same measure for `CCCNC(=O)c1ccccc1NC(=O)CSCc1ccc(OC)cc1`: 12.7% (active); for `COc1ccc(/C=N/Nc2nc(-c3ccc(C)cc3)c(C#N)c(=O)[nH]2)cc1`: -2.83%; for `CCCc1ccc(OCCNC(=O)c2ccccc2Br)cc1`: -0.74%.

For the origin of these results see PubChem BioAssay AID1259313 (Sanford-Burnham Center for Chemical Genomics, 2017).
